Only a selection was taken, and hits are over-represented in it overall.
RECQ1 helicase – RECQ1 (human) helicase inhibition; P46063; RECQ1 DNA unwinding, red fluorescence kinetic read; Potency, µM (doses to about 57.3 µM), hits mostly inhibitors; 240,000 tested, 0.54% active; AID 2549; note: nearly all actives have a fitted effect of over 30% in size
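RECQ1T1 50 nM; forked duplex (20 bp + 30-nt ss tails) 200 nM, ATP 2 mM final; pH 8.0, 2 mM MgCl2, 2.5 ug/ml poly(dI-dC); 15 min compound preincubation; discontinuous kinetic read over 2 h at RT.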
KDM4E inh – blocks human JMJD2E demethylase activity | AID 2147 | Potency, µM (doses to about 57.1 µM), usual class: inhibitors | 230,000 tested, 1.6% active | JMJD2E catalytic domain, FDH-coupled NADH fluorescence (FDH is formaldehyde dehydrogenase) | B2RXH2; active = well fitted inhibition curve with a large enough effect, not every such curve was filed as active; inconclusive = small, poorly fitted or top-dose-only effect, or another doubt; inactive = no such curve, though single readings can be large or run the other way; note: nearly all actives have a fitted effect of over 50% in size
Target sequence (B2RXH2 1-337 limits assumed): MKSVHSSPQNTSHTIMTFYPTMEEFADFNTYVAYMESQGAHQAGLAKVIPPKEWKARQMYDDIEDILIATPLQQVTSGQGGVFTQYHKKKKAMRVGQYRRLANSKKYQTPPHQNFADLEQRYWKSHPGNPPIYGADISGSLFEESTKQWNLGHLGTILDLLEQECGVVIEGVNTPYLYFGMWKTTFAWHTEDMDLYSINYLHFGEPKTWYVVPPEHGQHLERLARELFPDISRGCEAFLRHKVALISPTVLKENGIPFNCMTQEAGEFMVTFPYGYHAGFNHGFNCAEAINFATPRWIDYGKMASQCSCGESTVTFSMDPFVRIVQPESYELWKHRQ
L3MBTL1 inh-1 – L3MBTL1 (human) inhibition; Q9Y468; AlphaScreen L3MBTL1–H3K9me1 peptide binding; Potency, µM (titrated, usually from 57.1 µM), actives largely listed as inhibitors; 230,000 tested, 0.66% active; AID 485360; note: nearly all actives have a fitted effect of over 60% in size
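First, the protein-peptide complex forms for 30 min at room temperature (L3MBTL1 50 nM, biotinylated H3K9me1 peptide 75 nM). Next, compounds are pin-transferred and incubated 30 min. Finally, AlphaScreen beads are added and read after 30 min.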
TDP1 inh – TDP1 (human) enzyme inhibition | recombinant TDP1, AlphaScreen DNA substrate cleavage | AID 485290 | Potency, µM (series often up to 130 µM), hits mostly inhibitors | Q9NUW8 | 350,000 tested, 0.28% active; note: nearly all actives have a fitted effect of over 40% in size
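Recombinant human Tdp1 (E. coli-expressed, 1 nM final) preincubated with compounds 15 min at room temperature, then 5'-biotin/3'-phosphotyrosine-FITC DNA substrate (15 nM final) added for 5 min. AlphaScreen beads (10 ug/ml final) added 10 min; cleavage lowers signal.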
BLM inh – inhibitors of human Bloom syndrome helicase BLM; P54132; Potency, µM (series often up to 56.1 µM), actives largely listed as inhibitors; recombinant BLM DNA unwinding, fluorescence dequenching; 350,000 tested, 0.2% active; AID 2528; note: nearly all actives have a fitted effect of over 35% in size
APEX1 inh – blocks human APE1 abasic DNA cleavage. Potency, µM (titrated, usually from 65.8 µM), most hits filed as inhibitors. P27695. 350,000 tested, 0.35% active. recombinant APE1, TAMRA/BHQ-2 abasic DNA cleavage fluorescence; note: nearly all actives have a fitted effect of over 55% in size
Target sequence (P27695 whole entry, looked up): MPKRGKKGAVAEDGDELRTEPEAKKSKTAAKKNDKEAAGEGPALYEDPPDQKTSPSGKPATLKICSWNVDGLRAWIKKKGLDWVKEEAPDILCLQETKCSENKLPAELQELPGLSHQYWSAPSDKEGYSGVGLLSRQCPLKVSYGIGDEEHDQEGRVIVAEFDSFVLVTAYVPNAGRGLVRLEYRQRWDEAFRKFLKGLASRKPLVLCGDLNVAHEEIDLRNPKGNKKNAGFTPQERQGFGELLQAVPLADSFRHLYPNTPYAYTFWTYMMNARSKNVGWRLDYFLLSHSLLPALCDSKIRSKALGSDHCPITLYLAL
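APE1 at 0.75 nM final was preincubated with compound 15 min at room temperature, then 50 nM double-stranded THF abasic-site substrate (5'-TAMRA/3'-BHQ-2) was added. Fluorescence (ex 525/em 598 nm) was read kinetically; third-minus-first read gave activity.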
L3MBTL1 inh-2 – blocks human L3MBTL1 methyl-lysine binding; shares compounds with L3MBTL1 inh-1; L3MBTL1 methyl-lysine binding inhibition, biochemical qHTS; Potency, µM, actives largely listed as inhibitors; 500 tested, 91% active; AID 540279; note: nearly all actives have a fitted effect of over 70% in size
L3MBTL1 ctr – AlphaScreen signal inhibition, L3MBTL1 hit counter-screen; shares compounds with L3MBTL1 inh-1; AlphaScreen counterscreen, signal inhibition; Potency, µM (doses to about 57.1 µM), most hits filed as inhibitors; 500 tested, under 10 active; AID 602224
Numbers stand for hits; - = inactive; ? = inconclusive; . = no result shown; [ ] = dose if it differs, or a comment. Unless noted, calls come from the whole dose curve; as a rule, active = well fitted curve in the direction sought with a large enough effect; inconclusive = small, poorly fitted or top-dose-only effect, or another doubt; inactive = no such curve, though single readings can be large; an effect the other way counts as inactive or inconclusive.

SMILES | RECQ1 helicase | KDM4E inh | L3MBTL1 inh-1 | TDP1 inh | BLM inh | APEX1 inh | L3MBTL1 inh-2 | L3MBTL1 ctr
CCN(Cc1ccccc1)S(=O)(=O)c1ccccc1Br | . | . | - | - | . | - | . | .
CCOC(=O)OCC1OC(C#Cc2ccc(C(C)(C)C)cc2)C=CC1OC(=O)OCC (stereo not given) | -[11.5 µM] | . | . | -[21 µM] | -[12.4 µM] | ? | . | .
CCOC(=O)C(C)Sc1nc(-c2ccccn2)ncc1OC (stereo not given) | - | ? | 25µM | - | - | - | 27 | ?
Cc1nnc(NC(=O)C2CCN(S(=O)(=O)c3ccc(F)c(Cl)c3)CC2)o1 | . | . | 35µM | - | . | - | ? | -
CN(C)CCC=C1c2ccccc2C(C)(C)c2ccccc21 | . | . | . | . | - | . | . | .
O=S1(=O)Nc2c(ccc3cccnc23)-c2ccccc21 | - | ? | 11.2µM | - | - | - | 2.99 | 9.47µM
CCOCc1cc(CN2CCN(c3ccccc3OC)CC2)c(O)c2ncccc12 | . | . | . | - | - | . | . | .
Cc1c(C(=O)NCc2ccc3c(c2)OCO3)oc2ccc(S(=O)(=O)N3CCCCC3)cc12 | - | ? | - | - | - | - | . | .
Cc1cc(C(=O)O)ccc1-c1ccc(/C=C2\NC(=O)N(Cc3ccccc3Cl)C2=O)o1 | - | - | 18µM | - | - | - | 7.5 | -
COc1ccc(-c2nnn3c2nc(NCCc2ccc(OC)c(OC)c2)c2ccccc23)cc1 | . | . | . | - | - | . | . | .
C=CCn1c(SCC(=O)c2ccc(O)c(O)c2)nnc1-c1ccc(OC)cc1 | . | . | 8.9µM | . | . | - | 13 | -
O=C1C2C3C=CC(C3)C2C(=O)N1c1ccncc1 (stereo not given) | - | - | - | - | - | - | . | .
CS(=O)(=O)N1Cc2ccccc2CC1C(=O)OCC(=O)NCc1ccccc1 (stereo not given) | . | . | - | . | . | ? | . | .
O=C1CCCN1CCC(=O)N1CCCC(N2CCN(c3ccccc3F)CC2)C1 (stereo not given) | . | . | . | - | - | - | . | .
O=C1CCc2cc(Cl)c(S(=O)(=O)Nc3ccc(Cl)c(Cl)c3)cc2N1 | . | . | . | - | . | . | . | .
O=C1c2ccccc2C(=O)c2c1cccc2-n1nnc2ccccc21 | - | - | . | . | - | - | . | .
O=C1NC(=O)/C(=C/c2ccc(-c3cc(C(=O)O)ccc3Cl)o2)S1 | . | . | 7.08µM | 31.6µM | - | - | 8.44 | -
CCCCOc1ccc(C(=O)Nc2ccc3c(c2)CCCN3S(=O)(=O)c2ccc(C)cc2)cc1 | . | . | . | - | - | . | . | .
Cc1cccc(/C=C(\C(=O)O)c2ccc(S(=O)(=O)N3CCCC3)s2)c1 | . | . | 28.2µM | 11.2µM | . | 11.9µM | 5.32 | -
O=C(O)c1cc(Cl)c2c(c1)[C@@H]1C=CC[C@@H]1[C@H](c1ccc(S(=O)(=O)N3CCOCC3)cc1)N2 | - | - | 22.4µM | - | - | - | 26.7 | ?
CCCCC[C@H](O)C/C=C1/C(=O)C=C[C@@H]1C/C=C\CCCC(=O)O | - | - | . | - | - | - | . | .
O=C(O)CCCN1C(=O)/C(=C\c2ccc(-c3nc4ccccc4s3)o2)SC1=S | ? | ? | 3.5µM | ? | - | ? | 4.2 | ?
Cc1nc(N)sc1-c1csc(Nc2cccc(C(=O)O)c2)n1 | . | . | 22µM | . | - | - | 21 | -
O=C(/C=C/c1ccco1)Nc1scc(-c2ccccc2)c1C(=O)O | ? | - | 25µM | . | - | ? | 2.7 | -
COc1ccc2c(c1)c(=O)oc1c(C)c(OCc3cc(C(=O)O)oc3C)ccc12 | - | - | 35µM | - | - | - | 11 | -
SMILES | RECQ1 helicase | KDM4E inh | L3MBTL1 inh-1 | TDP1 inh | BLM inh | APEX1 inh | L3MBTL1 inh-2 | L3MBTL1 ctr
Cc1c(N2C(=O)c3ccc4c5c(ccc(c35)C2=O)CC4)c(=O)n(-c2ccccc2)n1C | 11.2µM | ? | 12.6µM | 17.8µM | 14.1µM | ? | 5.97 | -
Oc1c(CN2CCN(c3ccccn3)CC2)cc(Cl)c2cccnc12 | - | ? | 4.5µM | - | - | - | 21 | -
O=C(/C=C/c1ccco1)NC(=S)Nc1cccc([N+](=O)[O-])c1 | - | - | 35.5µM | - | - | - | 23.8 | -
COC(=O)C1=C(C)N(Cc2ccccc2)C2=C3C(=O)CCCC3[C@@](O)(C(=O)OC)C(=O)N2C1c1ccccc1 (stereo not given in full) | -[11.5 µM] | . | . | -[21 µM] | -[12.4 µM] | -[12.4 µM] | . | .
O=C(CSc1nc(-c2ccccc2)nc2ccc(F)cc12)Nc1ccc(C(=O)O)cc1 | - | - | 39.8µM | . | - | - | ? | ?
O=C(O)/C=C\C(=O)Nc1ccc(N2CCN(c3ccc(Cl)c(Cl)c3)CC2)cc1 | ? | ? | 25µM | - | - | - | 13 | ?
c1ccc(-c2nc(-c3ccncc3)n[nH]2)nc1 | - | ? | 3.2µM | - | - | - | 4.7 | -
CCc1ccccc1NC(=O)C1CCCN(c2cnccn2)C1 (stereo not given) | . | . | . | - | - | . | . | .
O=C(O)CCCN1C(=O)/C(=C\c2ccccc2OCc2ccccc2)SC1=S | . | . | . | . | - | - | . | .
O=C(O)/C=C\C(=O)Nc1ccc(N2CCN(c3ccc(Cl)cc3)CC2)cc1 | - | - | ? | - | - | - | . | .
CC(C)(C)NS(=O)(=O)c1cccc(-c2nnc(SCc3ccc(C(=O)O)cc3)n2-c2ccccc2)c1 | . | . | . | . | . | - | . | .
Cc1cccc(NC(=O)CSc2nc3c([nH]c4ccccc43)c(=O)n2-c2ccc(F)cc2)c1C | . | . | . | - | - | . | . | .
COc1ccc(/C=C2\SC(=O)N(CCCC(=O)Nc3ccc(C(=O)O)cc3)C2=O)cc1OC | . | . | . | - | - | - | . | .
COc1cc(/C=C2\SC(=Nc3ccc(Cl)c(C(=O)O)c3)NC2=O)c(Br)c(Br)c1O | . | . | 32µM | 8.9µM | - | ? | 3 | ?
COc1ccc(N2CSC3=C(C#N)C(c4cccc(OC)c4OC)CC(=O)N3C2)cc1 (stereo not given) | - | ? | . | - | - | - | . | .
COc1ccc2nc(-n3c(O)c(C4=c5ccccc5=NC4=O)[nH]c3=S)sc2c1 | - | - | 3.2µM | - | 20µM | - | 3.4 | ?
O=C(O)CNc1ccccc1C(=O)O | - | ? | 22.4µM | . | - | - | 2.99 | -
O=C(CCCSc1ccccc1)Nc1nc(-c2ccco2)c(-c2ccco2)s1 | - | ? | 22.4µM | - | - | - | 23.8 | ?
Cc1cc(C(=O)O)ccc1-c1ccc(CO)o1 | - | ? | ? | - | - | - | . | .
COc1ccc(-n2ncc(C(=O)N3CCN(c4ccccn4)CC3)c2C2CCN(C(=O)OC(C)(C)C)CC2)cc1 | . | . | . | - | - | . | . | .
COc1cnc(-c2ccccn2)nc1N(C)C | - | ? | 4µM | - | - | - | 6.7 | -
Cn1c(O)c(C2=c3ccccc3=NC2=O)[nH]c1=S | - | - | - | - | - | - | . | .
Nc1nc(-c2ccccn2)nc(N)c1Cc1c(F)cccc1Cl | - | - | 3.55µM | - | - | - | 10.6 | -
Oc1c(N=Nc2ccc(F)cc2)ccc2ccccc12 | . | . | 7.94µM | . | - | - | 1.06 | 0.752µM
COc1ccc(NC(=O)CN(C)C(=O)c2cc3c(s2)CCC3)cc1 | . | . | 3.16µM | 1.26µM | . | 1.89µM | 0.752 | -

Screens from PubChem.
